Assay results published in PubChem BioAssay AID1792 (The Scripps Research Institute Molecular Screening Center, 2009).
Screen size: about 16,000 compounds; about 130 (0.81%) were called active. This excerpt belongs to a sample that is enriched for actives. Values without a mark were called inactive. Rule as the data show it: active = inhibition above about 75%; inactive = the rest.

Biological target: NADPH oxidase 1 (Homo sapiens) (UniProt Q9Y5S8)
Assay: blocks human NADPH oxidase 1 activity (AID 1792)
Conditions: HT29 cells, luminol chemiluminescence ROS; at 6.7 µM; active compounds read high

NADPH oxidase 1 (Homo sapiens), sequence (Q9Y5S8 whole entry, looked up): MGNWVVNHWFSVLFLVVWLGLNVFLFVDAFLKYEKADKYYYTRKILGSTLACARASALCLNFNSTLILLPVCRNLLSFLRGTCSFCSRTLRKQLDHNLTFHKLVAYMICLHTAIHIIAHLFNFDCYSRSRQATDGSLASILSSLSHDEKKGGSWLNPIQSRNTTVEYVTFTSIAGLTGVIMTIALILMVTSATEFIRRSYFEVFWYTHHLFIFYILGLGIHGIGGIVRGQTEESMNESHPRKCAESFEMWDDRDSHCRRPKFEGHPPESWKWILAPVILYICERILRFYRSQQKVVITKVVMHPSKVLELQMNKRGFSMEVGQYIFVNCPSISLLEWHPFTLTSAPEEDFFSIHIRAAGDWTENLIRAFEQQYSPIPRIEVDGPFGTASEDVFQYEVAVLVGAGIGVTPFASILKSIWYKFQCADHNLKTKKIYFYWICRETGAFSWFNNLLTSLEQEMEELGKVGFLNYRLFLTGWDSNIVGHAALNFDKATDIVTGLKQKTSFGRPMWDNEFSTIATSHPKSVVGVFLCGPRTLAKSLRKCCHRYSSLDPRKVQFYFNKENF

| Compound | inhibition |
| --- | --- |
| COC(=O)c1ccccc1-c1c2ccc(=O)cc-2oc2cc(O)ccc12 | -13% |
| N#Cc1c(C2CCCCC2)[nH]c(=S)[nH]c1=O | -8.73% |
| COC(=O)c1c(C)noc1-c1ccno1 | -21.7% |
| Clc1ccc(-c2csc(N/N=C\c3ccn[nH]3)n2)cc1 | 19% |
| COc1cccc2c1c(NS(=O)(=O)c1cn(C)cn1)nn2C | -41.2% |
| O=C(CNC(=O)c1ccccc1F)c1ccc(Br)cc1 | -16.2% |
| Cc1ccc(CSC(=N)N)cc1 | -35.4% |
| CCOC(=O)c1c[nH]n2c(=O)c3c(nc12)CCC3 | -13% |
| CC(=O)NC(Cc1c[nH]c2ccccc12)C(=O)O (stereo not drawn) | -15.3% |
| COc1cc(-c2n[nH]c(=S)n2Cc2ccccc2)cc(OC)c1OC | -31.5% |
| COc1ccc(-c2nnc(SCC(O)C(F)(F)F)n2-c2cccc(OC)c2)cc1 (stereo not drawn) | -65.7% |
| COC(=O)c1cccc(CSc2ncccc2C(=O)O)c1 | -48.1% |
| Cc1nc(-n2cccc2)sc1C(=O)N/N=C/c1ccccc1Cl | 6.52% |
| COc1ccc(OC)c(CCCc2cc(OC)ccc2OC)c1 | -22.8% |
| CCOC(=O)NC(=O)/C(=C/NCc1cccs1)C(=O)OCC | -20.5% |
| COc1ccc(/C=N/N2CCC(=O)Nc3ccccc32)c(OC)c1 | -3% |
| N#Cc1cccnc1NNC(=O)Nc1ccc(OCc2ccccc2)cc1 | 61.8% |
| CN([C@H]1CCN2CCc3ccccc3C2C1)S(C)(=O)=O (stereo partly drawn) | -68.5% |
| CCOC(=O)N1CCN(CC(O)COc2ccc(OC(F)(F)F)cc2)CC1 (stereo not drawn) | -47.2% |
| CCOC(=O)c1cc(C)nc(Sc2ccccc2NC(=O)Nc2ccc(Cl)cc2)c1C#N | 34.3% |
| Cc1nc(-c2ccccc2)sc1-c1nnc(C2CC2)o1 | -8.29% |
| COc1ccc(NC(=S)Nc2ccc(OC)cc2)cc1 | 3.7% |
| OC(c1ccncc1)c1c[nH]c2ccccc12 (stereo not drawn) | -46.2% |
| Cc1ccc(C(=O)N2CCN(c3cccc4[nH]ccc34)CC2)cc1 | 76% (active) |
| O=C1CCC(=O)N(c2ccccc2)N1 | 5.82% |
| COC(=O)c1sccc1-c1ccc(/C(C)=N/NC(N)=O)o1 | -53.5% |

| Compound | inhibition |
| --- | --- |
| FC(F)(F)c1cnc(NN=C2CCSCC2)c(Cl)c1 | -21.6% |
| O=C1c2ccccc2O[C@@H](c2ccccc2)[C@@H]1NC1CCCCC1 | -19.7% |
| CN(C)/C=N/NC(=O)c1nc(-c2cccc(-n3cccc3)c2)no1 | 18.8% |
| O=C(O)C1CCC1C(=O)Nc1nnc(C2CC2)s1 (stereo not drawn) | 12% |
| Cc1cc(C(=O)NNC(=O)c2cc(C)n(C(C)(C)C)n2)no1 | -45.9% |
| CC1(C)c2ccccc2-n2c1cc(O)c(-c1ccccc1)c2=O | -50% |
| O=C(O)c1ncoc1-c1cccc(Cl)c1 | -52.4% |
| O=C1OC2(CCCCC2)OC1c1ccccc1 (stereo not drawn) | -30.5% |
| CN(Cc1nnc(-c2ccc3ccccc3c2)o1)c1nnc(C(F)(F)F)s1 | 10.6% |
| O=C(NCc1ccc2c(c1)OCO2)c1cccc2c1OCCCO2 | -22.4% |
| CCOC(=O)/C(=N/Nc1ccccc1)C(C)=N | -20% |
| Cc1nc(-c2ccccn2)n2nnnc2c1Cl | -68.7% |
| CCOC1=NC(C(F)(F)F)(C(F)(F)F)N=C(N2CCOCC2)O1 | -12.7% |
| CSc1sc(NC(=O)N2CCOCC2)c(-c2ccc(Cl)cc2)c1C#N | 17.4% |
| COc1cccc(NC(=S)NNC(=S)NC2CC3CCC2C3)c1 (stereo not drawn) | 87.8% (active) |
| N#CCc1ccc(NC(=O)c2ccccc2C(=O)Nc2ccc(CC#N)cc2)cc1 | -21.7% |
| CN(C)c1ccc(C=Nc2ccc(S(N)(=O)=O)cc2)cc1 | -7.18% |
| O=C(Cn1c(=Nc2ccc(F)cc2)oc2ccccc2c1=O)c1ccccc1 | -0.92% |
| CC(=O)N1CCc2cc(NC(=S)Nc3ccccc3Cl)ccc21 | 11.8% |
| O=C(O)CC(CC(=O)Oc1ccccc1N1CCCCC1)c1ccccc1 (stereo not drawn) | -24.8% |
| Cc1ccc(OC(=O)c2nn(-c3ccccc3)nc2C)c([N+](=O)[O-])n1 | -75.6% |
| O=C1c2ccccc2C(=O)N1CNc1ccc(C2CCCCC2)cc1 | -10.4% |
| COc1ccc(OCCC(=O)NNC(=S)Nc2cc(Cl)ccc2Cl)cc1 | -22.8% |
| O=C(NCc1cc2ccccc2s1)C1CN(C(c2ccccc2)c2ccccc2)C1 | -2.49% |
| O=C(Cn1nnc2ccccc21)NCCSCc1ccco1 | 16.2% |
| Cc1oc(-c2ccc(Cl)cc2)cc1C(=O)N1CCN(Cc2ccccc2)CC1 | -19.5% |

| Compound | inhibition |
| --- | --- |
| O=C(NNc1ccc(C(F)(F)F)cn1)c1ccccc1Cl | 40.9% |
| O=C(O)CC(CC(=O)O)c1ccc(C(F)(F)F)cc1 | -30.4% |
| NNC(=O)CC1C(=O)NCCN1Cc1c(Cl)cccc1Cl (stereo not drawn) | 14.9% |
| O=C1C(Cl)=C(Oc2cc(Cl)c(Cl)cc2Cl)C(=O)c2ccccc21 | 64% |
| COc1ccc(S(=O)c2ccccc2C(=O)O)c(C(=O)O)c1 (stereo not drawn) | -11.3% |
| Cc1c(S(=O)(=O)c2ccc(Cl)cc2)csc1C(=O)Nc1ccc2c(c1)OCCO2 | -34.3% |
| Cc1[nH]c2ccccc2c1Sc1ccc(Cl)cc1 | -26.1% |
| CCOC(=O)c1sc2ccccc2c1N | -25.5% |
| COc1ccccc1N1CCN(C/C(N)=N/O)CC1 | -72.5% |
| O=C1C=C(NNc2ccccc2)CCC1 | -9.52% |
| CC(C)(C)OC(=O)n1ccc2cc(Br)ccc21 | -51.3% |
| c1ccc(CN2CCN(Cn3nnc4ccccc43)CC2)cc1 | -54.1% |
| NS(=O)(=O)c1ccc(Oc2c(Cl)cccc2[N+](=O)[O-])cc1 | 21.2% |
| CSc1sc(C(=O)NC2CC2)c(-c2ccc(Cl)cc2)c1C#N | -9.35% |
| CCCCc1ccc(S(N)(=O)=O)cc1 | -14.9% |
| Cn1nc(-c2ccccc2)cc1N | 12.5% |
| Cc1noc(C)c1S(=O)(=O)NCc1cc(F)cc2c1OCOC2 | -23.9% |
| O=S(=O)(Oc1ncccc1C(F)(F)F)c1cccc(F)c1 | -33.3% |
| COc1ccc(NC(=O)C2CC(C)=C(C)CC2C(=O)O)c(N2CCOCC2)n1 (stereo not drawn) | -11.6% |
| Nc1c(-c2nnc(SCC(=O)c3ccccc3)o2)cnn1-c1ccccc1 | 26.2% |
| CS/C(=N/S(=O)(=O)c1c(C)noc1C)NNC(=O)Nc1ccc(Cl)cc1 | 20% |
| N/C(CC(=O)Nc1ccc(F)c(Cl)c1)=N\O | 8.11% |
| COC(=O)c1cc(OC)c(OC)cc1NS(=O)(=O)c1ccsc1C(=O)OC | -24.8% |
| CSc1ccc(C(F)(F)F)cc1NC(=S)Nc1ccccc1 | -18% |
| CC(C)c1ccc(N2C(=O)/C(=C\c3ccc(-c4ccc([N+](=O)[O-])cc4)o3)SC2=S)cc1 | -23.7% |
| NC(=O)c1ccc(-c2csnn2)cc1 | -4.63% |

| Compound | inhibition |
| --- | --- |
| Cc1ccc(S(=O)(=O)NNC(=S)NC(C)(C)C)cc1 | -24.1% |
| CC(=O)Nc1ccc(F)cc1F | -7.89% |
| N#C/C(=C\c1sccc1Oc1ccccc1)S(=O)(=O)c1ccc(C(F)(F)F)cn1 | -16.5% |
| O=C(c1ccc(C#Cc2ccccc2)o1)N1CCCCC1 | -23.7% |
| CN(C)CCC(O)c1ccc2c(c1)OCCCCO2 (stereo not drawn) | -25.5% |
| N#C/C(=C\N1CCc2ccccc21)S(=O)(=O)c1ccc(C(F)(F)F)cn1 | -30.5% |
| O=C(NCc1csc(-c2cccs2)n1)Nc1ccccc1-c1ccccc1 | 11.9% |
| CC1CN=C(N(Cc2cccnc2)C(=O)Nc2ccc(Cl)c(Cl)c2)S1 (stereo not drawn) | 11.1% |
| Cc1nnsc1C(=O)N/N=C/c1ccccc1Cl | 26.6% |
| FC(F)(F)c1cc(-c2ccc(Br)cc2)n[nH]1 | -47% |
| CC(=O)Nc1cccc(-n2nnc(SCC(=O)c3cc(-c4ccccc4)no3)n2)c1 | -33.7% |
| Cn1cnnc1SCC(=O)Nc1cc(C(F)(F)F)cc(C(F)(F)F)c1 | -26.6% |
| CC1(C)C=Cc2cc(-c3noc(-c4ccccc4)n3)ccc2O1 | -38.9% |
| CS(=O)(=NC(=O)c1cc2ccccc2o1)c1ccc(Cl)cc1 (stereo not drawn) | 3.12% |
| CSc1nc(-n2nc(C)cc2C)nc(-c2ccco2)c1C#N | -107% |
| C=C(C)c1cccc(C(C)(C)NC(=O)CC(C)=O)c1 | -17.3% |
| Cc1[nH]c2c(F)cc(F)cc2c(=O)c1I | -29.2% |
| O=C1C(Nc2ccccc2)=CC(c2ccc([N+](=O)[O-])cc2)N1c1ccccc1 (stereo not drawn) | -5.43% |
| O=C(NCc1ccccc1)c1cc2sccc2s1 | -33% |
| N/C(Cc1ccc(F)cc1F)=N\OC(=O)c1cccc(C(F)(F)F)c1 | -67.4% |
| CC1=NCCNC(C)=C1N1CCOCC1 | -21.2% |
| O=C(Nc1ccc(C(F)(F)F)cc1)Nc1ccccc1C(=O)O | -32.5% |
| Cc1ncn2cc(-c3ccc(Cl)cc3Cl)[nH]c(=O)c12 | -12% |
| NS(=O)(=O)c1cc(C(F)(F)F)cc(C(F)(F)F)c1 | -30.4% |
| CSc1n[nH]c(=O)n1-c1cccc(C(F)(F)F)c1 | -36.5% |
